# Most compounds without a hit are left out; they make up all but 18% or so of the library.
# TDP1 cell noCPT – qHTS for Inhibitors of human tyrosyl-DNA phosphodiesterase 1 (TDP1): qHTS in cells in absence of CPT | DT40 Tdp1-/- hTDP1 cells, no CPT, ATP luminescence, 48 h | Potency, µM (top dose mostly 46.2 µM), without a hit: at the highest dose activity change, negative = growth inhibition, actives largely listed as inhibitors | 420,000 compounds, 15% hits | AID 686978, 2013; further: nearly all actives have a fitted effect of over 55% in size
#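 Chicken DT40 Tdp1-/- cells complemented with human TDP1, screened without camptothecin (DMSO vehicle only), 400 cells/well. Compounds pin-transferred, cells incubated at 37 °C for at least 48 hr. Growth read as ATP-dependent luminescence (CellTiter-Glo, 30 min at RT).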
# VDR inh – vitamin D3 receptor (human) inhibition; P11473; VDR-SRC2-3 peptide fluorescence polarization, 2 h; Potency, µM, for the others: max response, negative = inhibition, most hits filed as inhibitors; 400,000 compounds, 0.93% hits
# Target sequence (P11473 whole entry, looked up): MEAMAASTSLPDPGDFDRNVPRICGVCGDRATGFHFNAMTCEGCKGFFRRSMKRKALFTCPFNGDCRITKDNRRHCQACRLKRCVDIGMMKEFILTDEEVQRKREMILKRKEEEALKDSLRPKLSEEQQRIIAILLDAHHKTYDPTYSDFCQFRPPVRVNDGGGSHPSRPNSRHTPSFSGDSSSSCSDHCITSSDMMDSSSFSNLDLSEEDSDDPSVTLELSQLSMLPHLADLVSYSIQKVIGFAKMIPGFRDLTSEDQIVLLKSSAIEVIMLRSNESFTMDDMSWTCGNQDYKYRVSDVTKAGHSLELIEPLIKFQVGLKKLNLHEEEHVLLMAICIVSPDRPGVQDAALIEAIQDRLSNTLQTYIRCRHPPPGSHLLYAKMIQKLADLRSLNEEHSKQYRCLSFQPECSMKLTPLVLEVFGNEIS
#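 Reagent solutions, kept cold and dark, are dispensed first; compounds are then pinned in at 23 nl, plates briefly spun, and incubated 2 h at ambient temperature. Inhibition of VDR–SRC2-3 peptide binding is read by fluorescence polarization.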
# PLK1 PBD block – PLK1 (human) polo-box domain binding inhibition. 360,000 compounds, 2.8% hits. AID 720504. Potency, µM, for inactives: max response, negative = inhibition, most hits filed as inhibitors. Plk1 PBD binding of FITC phosphopeptide, fluorescence polarization. P53350; further: series mostly up to about 57 µM; nearly all actives have a fitted effect of over 65% in size
# DT40 TDP1 CPT – DT40-hTDP1 cell growth loss with CPT | chicken DT40 Tdp1-/-;hTDP1 cells + 20 nM CPT, ATP luminescence, 48 h | Potency, µM (top dose mostly 46.2 µM), inactives show at the top dose activity change, negative = growth inhibition, usual class: inhibitors | AID 686979 | 420,000 compounds, 12% hits; further: nearly all actives have a fitted effect of over 55% in size
#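 Cell growth measured by CellTiter-Glo luminescence after a minimum 48 h, 37 C compound exposure with 20 nM CPT in Tdp1-knockout DT40 cells stably expressing hTDP1, seeded 400/well; qHTS titration format.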
# GCN5L2 inh – blocks human GCN5L2 histone acetyltransferase | AID 504327 | Q92830 | 390,000 compounds, 0.21% hits | Potency, µM (top dose mostly 58.9 µM), for inactives: at the highest dose activity change, negative = inhibition, most hits filed as inhibitors | GCN5L2 HAT assay, ThioGlo1 CoA-SH fluorescence
#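 Enzyme at 20nM final was mixed with library compounds for 15 min at room temperature. Peptide H3(1-25) at 75uM, acetyl-CoA at 70uM and ThioGlo1 at 50uM were then added. Plates were read immediately and after 20 min (Ex340nm/Em540nm).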
# TDP1 inh – inhibitors of human tyrosyl-DNA phosphodiesterase TDP1 | recombinant TDP1, AlphaScreen DNA substrate cleavage | Q9NUW8 | Potency, µM (titrated, usually from 130 µM), without a hit: at the highest dose activity change, negative = inhibition, actives largely listed as inhibitors | 350,000 compounds, 0.28% hits; further: nearly all actives have a fitted effect of over 40% in size
#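 Recombinant human Tdp1 (E. coli-expressed, 1 nM final) preincubated with compounds 15 min at room temperature, then 5'-biotin/3'-phosphotyrosine-FITC DNA substrate (15 nM final) added for 5 min. AlphaScreen beads (10 ug/ml final) added 10 min; cleavage lowers signal.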
# Active calls of the source: *; ? = inconclusive; . = not tested or not shown; [ ] = remark or other dose. The call rests on the fitted dose curve; in most records, active means well fitted curve in the direction sought with a large enough effect; inconclusive means small, poorly fitted or top-dose-only effect, or another doubt; inactive means no such curve, though single readings can be large; an effect the other way counts as inactive or inconclusive. On the % scale 0 is the no-effect control and ±100 the full control effect; potency means the concentration at half of the fitted maximal effect.
SMILES,TDP1 cell noCPT,VDR inh,PLK1 PBD block,DT40 TDP1 CPT,GCN5L2 inh,TDP1 inh
COC(=O)C1=C[C@@H](C(=O)OC)C2C3=C(C(=O)[C@@]2(C)NC(=O)c2ccccc2)[C@H](C)n2c(=O)n(C)c(=O)n2[C@@H]3C1 (stereo partly specified),.,4%,.,.,.,7%
C=C1CN(C(C(=O)OC)C(C)C)S(=O)(=O)c2ccc(F)cc21 (stereo unspecified),.,-16%,.,.,.,7%
CCN(C(=O)CN(C)S(=O)(=O)c1ccc2c(c1)c(=O)n(C)c(=O)n2C)c1ccc(OC)cc1,23µM*,-20%,.,-17%,-9%,3%
COC(=O)c1cc(S(=O)(=O)N2CCN(c3ccc(C)cc3C)CC2)cn1C,-30%,3%,.,?,-12%,5%
CCOc1ccc(-c2cc(C(=O)NCC3CCCO3)c3ccccc3n2)cc1 (stereo unspecified),15µM*,-9%,5%,16µM*,-26%,-4%
O=C(C1CCCO1)N1CCN(c2c3c(nc4cc(-c5ccc(F)cc5)nn24)CCC3)CC1 (stereo unspecified),16µM*,-5%,-10%,?,-3%,2%
O=C(NC(NC(=O)c1ccccc1)C(=O)c1ccccc1)c1ccccc1,-3%,11%,-5%,-1%,4%,2%[56.1 µM]
CCn1c(SCC(=O)Nc2oc(C)c3c(C)n[nH]c(=O)c23)nnc1-c1ccco1,-14%,.,-7%,-22%,.,.
COc1ccc(C2CC(c3cccs3)=NN2C(=O)CSc2nc(=O)n3ccc(C)cc3n2)cc1 (stereo unspecified),5.8µM*,-8%,0%,?,-16%,1%
CC(=O)N1c2ccc(S(=O)(=O)NCCC(=O)Nc3ccccc3C)cc2CC1C (stereo unspecified),19%,0%,-8%,?,-3%,1%
O=C(c1cc(-c2ccc(Br)cc2)n[nH]1)N1CCN(S(=O)(=O)c2ccc(Br)s2)CC1,23µM*,8%,.,21µM*,-6%,2%
CCCN(CCC)C(=O)CSc1nc2n[nH]c(C)c2c(=N)n1-c1ccc(OCC)cc1,?,8%,-2%,?,-9%,1%
CCCCCCC(O)(c1ccccc1)C(CN1CCOCC1)c1ccccc1 (stereo unspecified),23µM*,20%,4%,18µM*,-5%,.
CC1(C)OC(=O)C2=C(C[C@@H](C3CCCCC3)O[C@H]2c2ccc(F)cc2)O1,?,.,-6%,-19%,.,.
CN1CCN(c2ncc3nc(-c4ccccc4)c(=O)n(C4CC4)c3n2)CC1,?,-5%,.,21µM*,-7%,.
Cc1nc2ccccn2c1C(=O)OCC#N,-24%,-11%,-12%,-6%,6%,-4%
CNS(=O)(=O)c1cn(CC(=O)N2CCN(c3cccc(Cl)c3)CC2)cc1S(=O)(=O)NC,26µM*,14%,.,?,-7%,-3%
CSc1cccc(NC(=O)CCCOc2ccc(Cl)cc2C)c1,?,17%,3%,18µM*,-8%,-6%
COc1ccc([C@]23Cc4ccccc4C(O2)c2c(cc(C)n(Cc4ccccc4)c2=O)O3)cc1,.,.,.,.,-10%[12.7 µM],.
CCOC(=O)Cn1nc(C)c(NC(=O)COc2ccc(OC)cc2)c1C,-11%,-16%,-5%,-1%,14%,0%
Cc1ccc(C(=O)NC(=C(Cl)Cl)S(=O)(=O)c2ccc(Cl)cc2)cc1,18µM*,-15%,-29%,?,-10%,7%
COc1ccc(NC(=O)Cc2csc(COc3cccc(C)c3)n2)cc1OC,26µM*,9%,.,18µM*,-1%,6%
CCOc1ccccc1NC(=O)c1cc2c(=O)[nH]c3ccccc3c2s1,7%,-11%,.,-27%,-6%,-2%
Cc1nn(Cc2ccccc2)c(Cl)c1/C=C/C(=O)OCC(=O)N1CCCC1=O,17%,-10%,0%,13%,-17%,7%
COc1ccc2oc(=O)c(/C(N)=N/NC(=O)c3ccncc3)cc2c1,-27%,-23%,24µM*,-1%,1%,50µM*
SMILES,TDP1 cell noCPT,VDR inh,PLK1 PBD block,DT40 TDP1 CPT,GCN5L2 inh,TDP1 inh
O=C(NC(=S)Nc1ccc(N2CCOCC2)c(Cl)c1)C(c1ccccc1)c1ccccc1,?,-16%,27µM*,?,-11%,3%
COCCN1C[C@@H](CO)O[C@@H](n2cnc3c(NCCN(C)C)ncnc32)C1,?,.,8%,15%,.,.
COC(=O)[C@@]12C[C@@H](CC(=O)NCCC(C)C)C(=O)N(Cc3ccc4c(c3)OCO4)C1=CCC(C)(C)C2,18µM*,.,7%,?,.,.
CCOC(=O)C1=CN(C(C)C)CCC1=O,-7%,-29%,-11%,-3%,.,.
Cc1cc(NC(=O)CSc2cc(Cl)ccc2Cl)n(-c2ccccc2)n1,-28%,2%,-2%,-15%,19%,3%
COc1ccc(Cl)cc1NCc1nnc2n1CCCCC2,4%,-1%,.,-1%,-12%,5%
COc1ccc(N(C)S(=O)(=O)c2cccc(C(=O)Nc3nc4ccccc4[nH]3)c2)cc1,?,4%,3%,23µM*,-8%,9%
O=C(Cc1ccc(Cl)cc1)NC1CCCCCC1,0%,11%,7%,-13%,-1%,.
CC(NC(=S)NC1CCCCC1)c1ccc(C(C)(C)C)cc1 (stereo unspecified),?,3%,-9%,9.2µM*,-7%,2%
Cc1cnc2ccc(I)cc2c1/C=C/c1ccc(N(C)C)cc1,4.5µM*,.,.,?,.,.
Cc1cc(NC(=O)CSc2nc3c(c(=O)n2-c2ccccc2)SC(C)C3)no1 (stereo unspecified),21µM*,1%,1%,?,0%,0%
C=CCS/C(=N\n1cnc2ccccc2c1=O)N(CC)CC,18µM*,-13%,3%,?,-8%,2%
COc1ccc(OCCCCn2c(-c3ccc(Cl)cc3)nc3ccccc3c2=O)cc1,?,-14%,.,-27%,2%,.
CCOC(=O)N1CCN(C(=O)C2CCCN(Cc3nc(-c4ccc(Cl)cc4)oc3C)C2)CC1 (stereo unspecified),5.8µM*,5%,-4%,9.2µM*,1%,3%
CCN(CC)C(=O)c1cccc(-c2csc(C(C)(O)c3ccncc3)n2)c1 (stereo unspecified),21µM*,.,2%,18µM*,.,.
Cc1ccc(-c2nnn(CC(=O)N(Cc3cccs3)C(C(=O)NC3CCCCC3)c3ccco3)n2)o1 (stereo unspecified),23µM*,-9%,-10%,26µM*,-5%,7%
C=CCN1C(=O)c2ccc(C(=O)OCC(=O)N3CCN(c4ccccc4)CC3)cc2C1=O,-13%,-5%,-7%,-6%,-18%,.
C[C@]12c3[nH]c4cc(-c5ccco5)ccc4c3CCN1C(=O)[C@@H](CC(=O)NCCC1=CCCCC1)C[C@@H]2C(=O)N1CCCCC1,?,?,21µM*,?,-9%,5%[56.1 µM]
COc1cccc(C2=CC(c3cccs3)n3nnnc3N2)c1 (stereo unspecified),3.3µM*,9%,-5%,2.3µM*,-3%,3%
